Measured values taken from the supplement of paper PMC9177965.

system: HT29 RNF43 G659fs (RNF43 659mut, CRISPR-edited); assay: cell viability activity relative to DMSO (negative = inhibition); higher = more viable cells (less growth inhibition); conditions: 5 µM; 96 h
Method: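 Broad Repurposing Library primary screen at a single dose of 5 uM. HT29 sg-Ctrl and HT29 RNF43 G659fs CRISPR-edited isogenic cells were seeded at 2500 cells/well in 384-well plates in duplicate and treated for 96 h. Viability was read by CellTiter-Glo and reported as % activity relative to DMSO, with MG132 as the positive control (negative = growth inhibition).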

Row | Structure (SMILES) | cell viability activity
1 | CCN(CC)CCN(Cc1ccc(-c2ccc(C(F)(F)F)cc2)cc1)C(=O)Cn1c(SCc2ccc(F)cc2)nc(=O)c2c1CCC2 | -96.2%
2 | C[C@H](Oc1ccc(S(C)(=O)=O)cc1C(=O)N1CCN(c2ncc(C(F)(F)F)cc2F)CC1)C(F)(F)F | -65.2%
3 | C[C@@H](C(=O)O)c1ccc(-c2ccccc2)c(F)c1 | -68.9%
4 | CCCCCCCCCCCC[N+](C)(C)CCOc1ccccc1 | -84.4%
5 | CN(C)C(=O)C(CCN1CCC(O)(c2ccc(Cl)cc2)CC1)(c1ccccc1)c1ccccc1 | -67.6%
6 | CN1CCC(CNc2ccc3ncc(-c4cccc(OC(F)(F)F)c4)n3n2)CC1 | -53%
7 | Cc1nc(C#Cc2ccnc(Cl)c2)c(C)n1-c1ccc(OC(F)(F)F)cc1 | -25.5%
8 | C[C@@H](NC(=O)c1ncnc(N)c1Cl)c1ncc(C(=O)Nc2cc(C(F)(F)F)c(Cl)cn2)s1 | -24.4%
9 | COc1ccc(N(C)c2nc(C)nc3ccccc23)cc1 | -59.2%
10 | CCOc1ccc(Cc2nccc3cc(OCC)c(OCC)cc23)cc1OCC | -32.7%
11 | Cn1cc(-c2ccncc2)c(-c2ccc(OCc3ccc4ccccc4n3)cc2)n1 | -46.2%
12 | CN1CCC(NC(=O)c2cc(-c3c(O)cc(O)cc3Oc3ccc([N+](=O)[O-])cc3)on2)CC1 | -26.7%
13 | COCCOC(=O)C1=C(C)NC(C)=C(C(=O)OC/C=C/c2ccccc2)C1c1cccc([N+](=O)[O-])c1 (stereo not given) | -57.6%
14 | O=c1cc(N2CCOCC2)oc2c(-c3cccc4c3sc3ccccc34)cccc12 | -57.6%
15 | Nc1ccccc1NC(=O)c1ccc(CNC(=O)OCc2cccnc2)cc1 | -71.7%
